Results filed as inconclusive are left out. Activity calls are given as the source filed them. Unless noted, calls follow the shape of the full dose curve.
Columns and labels:
[1] = qHTS for Inhibitors of the Functional Ribonucleoprotein Complex (vRNP) of Lassa (LASV) Arenavirus: LASV Primary Screen - GLuc reporter signal (AID 1347082; calls by dose curve; tested in HEK293 reporter line; also: nearly all actives have a fitted effect of over 60% in size); details: LASV minigenome vRNP, Gaussia luciferase reporter; series mostly up to 57.5 µM
[2] = qHTS for Inhibitors of the Functional Ribonucleoprotein Complex (vRNP) of Lassa (LASV) Arenavirus: Viability assay - alamar blue signal for LASV Primary Screen (AID 1347083; calls by dose curve; tested in HEK293 reporter line; also: nearly all actives have a fitted effect of over 80% in size); details: cell viability, alamar blue fluorescence (LASV minigenome counter-screen); series mostly up to 57.5 µM
[3] = qHTS for Inhibitors of the Functional Ribonucleoprotein Complex (vRNP) of Lymphocytic Choriomeningitis Arenaviruses (LCMV): Viability assay - alamar blue signal for LCMV Primary Screen (AID 1347085; calls by dose curve; tested in HEK293 reporter line; also: nearly all actives have a fitted effect of over 80% in size); details: alamar blue viability counter-screen, LCMV vRNP screen cells; series mostly up to 57.5 µM
[4] = molecular target: Nucleoprotein (Lymphocytic choriomeningitis virus (strain Armstrong)) (UniProt P09992); assay: qHTS for Inhibitors of the Functional Ribonucleoprotein Complex (vRNP) of Lymphocytic Choriomeningitis Arenaviruses (LCMV): LCMV Primary Screen - GLuc reporter signal (AID 1347086); details: LCMV minigenome vRNP cell assay, Gaussia luciferase reporter; series mostly up to 57.5 µM; also: nearly all actives have a fitted effect of over 70% in size
Chain of Nucleoprotein (Lymphocytic choriomeningitis virus (strain Armstrong)) (P09992 whole entry, looked up): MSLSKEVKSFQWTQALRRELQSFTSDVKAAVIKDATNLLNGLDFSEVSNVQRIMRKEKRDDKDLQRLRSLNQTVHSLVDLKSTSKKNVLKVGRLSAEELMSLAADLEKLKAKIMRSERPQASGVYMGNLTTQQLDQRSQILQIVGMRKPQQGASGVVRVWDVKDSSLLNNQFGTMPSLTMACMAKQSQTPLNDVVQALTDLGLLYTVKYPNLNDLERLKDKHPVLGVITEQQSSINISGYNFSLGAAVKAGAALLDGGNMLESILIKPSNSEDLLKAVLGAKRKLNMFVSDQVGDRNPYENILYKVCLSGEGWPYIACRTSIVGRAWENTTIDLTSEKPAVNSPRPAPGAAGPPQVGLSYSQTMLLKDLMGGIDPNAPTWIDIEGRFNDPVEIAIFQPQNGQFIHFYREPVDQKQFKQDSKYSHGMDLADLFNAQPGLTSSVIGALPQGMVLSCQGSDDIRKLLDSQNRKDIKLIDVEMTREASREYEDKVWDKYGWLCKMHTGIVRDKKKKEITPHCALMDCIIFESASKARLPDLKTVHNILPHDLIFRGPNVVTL
% is scaled to controls: 0 for no effect and ±100 for the full control effect.

CCCCOC(=O)CCCCCCCCC(=O)OCCCC
inactive: Potency [1] | Potency [2] | Potency [3] | Potency [4]

O=C(O)c1cn(C2CC2)c2cc(Cl)c(F)cc2c1=O
inactive: Potency [1] | Potency [2] | Potency [3] | Potency [4]

CN(Cc1ccc(C(C)(C)C)cc1)Cc1cccc2ccccc12
inactive: Potency [1] | Potency [2] | Potency [3] | Potency [4]

O=C(COc1ccc(Cl)cc1)N1CCN(Cc2ccc3c(c2)OCO3)CC1
inactive: Potency [1] | Potency [2] | Potency [3] | Potency [4]

C[C@@]12CCC[C@H]1[C@@H]1CC[C@H]3C[C@@H](O)CC[C@]3(C)[C@H]1CC2
inactive: Potency [1] | Potency [2] | Potency [3] | Potency [4]

CCC(=O)Oc1ccc2c(c1)CC[C@@H]1[C@@H]2CC[C@@]2(C)[C@H]1C[C@@H](OC(=O)CC)[C@@H]2OC(=O)CC
inactive: Potency [1] | Potency [2] | Potency [3] | Potency [4]

CC(=O)OCC(=O)[C@@]12N=C(C)O[C@@H]1C[C@H]1[C@@H]3CCC4=CC(=O)C=C[C@]4(C)[C@H]3[C@@H](O)C[C@@]12C
inactive: Potency [1] | Potency [2] | Potency [3] | Potency [4]

O=C1O[C@H]([C@@H](O)CO)C(O)=C1O
inactive: Potency [1] | Potency [2] | Potency [3] | Potency [4]

CCCc1ncc(C(=O)O)s1
inactive: Potency [1] | Potency [2] | Potency [3] | Potency [4]

Cc1cc(O)c(C)c(C)c1O
inactive: Potency [1] | Potency [2] | Potency [3] | Potency [4]

CN1CCC(OC(c2ccccc2)c2ccccc2)CC1
inactive: Potency [1] | Potency [2] | Potency [3] | Potency [4]

COc1cc(OC)cc(OC)c1
inactive: Potency [1] | Potency [2] | Potency [3] | Potency [4]

C/C(=C(\CCOP(=O)(O)O)SC(=O)c1ccccc1)N(C=O)Cc1cnc(C)nc1N
inactive: activity change, negative = inhibition [1] 1.78% [at 5.82 µM] | activity change, negative = reduced viability [2] 7.22% [at 5.82 µM] | activity change, negative = lower viability [3] -0.415% [at 5.82 µM] | activity change, negative = inhibition [4] -1.19% [at 5.82 µM]

Nc1nc(=O)n([C@@H]2O[C@H](CO)[C@@H](O)[C@@H]2F)cc1I
inactive: Potency [1] | Potency [2] | Potency [3] | Potency [4]

C[C@H](CCC(=O)O)[C@H]1CC[C@H]2[C@@H]3C(=O)C[C@@H]4CC(=O)CC[C@]4(C)[C@H]3CC(=O)[C@]12C
inactive: Potency [1] | Potency [2] | Potency [3] | Potency [4]

CCCOC(C(=O)OC1CCN(C)CC1)(c1ccccc1)c1ccccc1
inactive: Potency [1] | Potency [2] | Potency [3] | Potency [4]

CNC1CCCN(c2c(F)cc3c(=O)c(C(=O)O)cn(C4CC4)c3c2OC)C1 (centres undefined)
inactive: Potency [1] | Potency [2] | Potency [3] | Potency [4]

O=c1[nH]sc2cc(Cl)ccc12
inactive: Potency [1] | Potency [2] | Potency [3] | Potency [4]

Fc1ccc(C(c2ccc(F)cc2)N2CCN(C/C=C/c3ccccc3)CC2)cc1
inactive: Potency [1] | Potency [2] | Potency [3] | Potency [4]

CCCCCC(=O)O[C@]1(C(C)=O)CC[C@H]2[C@@H]3CCC4=CC(=O)CC[C@]4(C)[C@H]3CC[C@@]21C
inactive: Potency [1] | Potency [2] | Potency [3] | Potency [4]

O=Cc1ccccc1C=O
inactive: Potency [1] | Potency [2] | Potency [3] | Potency [4]

CCCCN(CCCC)CCC(O)c1cc2c(Cl)cc(Cl)cc2c2cc(C(F)(F)F)ccc12 (centres undefined)
inactive: Potency [1] | Potency [2] | Potency [3] | Potency [4]

COc1cc(NS(=O)(=O)c2ccc(N)cc2)nc(OC)n1
inactive: Potency [1] | Potency [2] | Potency [3] | Potency [4]

CC(C)C[C@@H]1[C@H](c2ccccc2)OC(=O)N1CCCN1CCCCCC1
inactive: Potency [1] | Potency [2] | Potency [3] | Potency [4]

C[N+](C)(C)CCOC(=O)CCC(=O)OCC[N+](C)(C)C
inactive: Potency [1] | Potency [2] | Potency [3] | Potency [4]

COc1ccc2[nH]c(S(=O)Cc3ncc(C)c(OC)c3C)nc2n1 (centres undefined)
inactive: Potency [1] | Potency [2] | Potency [3] | Potency [4]

Nc1ccc(N=Nc2ccccc2)c(N)n1
inactive: Potency [1] | Potency [2] | Potency [3] | Potency [4]

CC(=O)[C@@]1(O)CC[C@H]2[C@@H]3C[C@H](C)C4=CC(=O)CC[C@]4(C)[C@H]3CC[C@@]21C
inactive: Potency [1] | Potency [2] | Potency [3] | Potency [4]

Cc1ccc(N(CC2=NCCN2)c2cccc(O)c2)cc1
inactive: Potency [1] | Potency [2] | Potency [3] | Potency [4]

CCn1c(=O)c2c(nc(C=Cc3ccc(OC)c(OC)c3)n2C)n(CC)c1=O
inactive: Potency [1] | Potency [2] | Potency [3] | Potency [4]

OC[C@@H](O)[C@@H](O)[C@H](O)[C@H](O)CO
inactive: Potency [1] | Potency [2] | Potency [3] | Potency [4]

c1ccc(C(O[C@H]2CCCN(CCc3ccc4c(c3)OCO4)C2)c2ccccc2)cc1
inactive: Potency [1] | Potency [2] | Potency [3] | Potency [4]

COc1cc(C(=S)N2CCOCC2)ccc1O
inactive: Potency [1] | Potency [2] | Potency [3] | Potency [4]

COc1ccc(-n2nc(CCC(=O)N(C)O)cc2-c2ccc(Cl)cc2)cc1
inactive: Potency [1] | Potency [2] | Potency [3] | Potency [4]

C=C1C[C@H]2[C@@H]3C=C(C)C4=CC(=O)CC[C@]4(C)[C@H]3CC[C@]2(C)[C@@]1(OC(C)=O)C(C)=O
inactive: Potency [1] | Potency [2] | Potency [3] | Potency [4]

O=C(/C=C/c1ccc(O)c(O)c1)O[C@@H]1C[C@@](OC(=O)/C=C/c2ccc(O)c(O)c2)(C(=O)O)C[C@@H](O)[C@@H]1O
inactive: Potency [1] | Potency [2] | Potency [3] | Potency [4]

O=C1OC(c2ccc(O)cc2)(c2ccc(O)cc2)c2ccccc21
inactive: Potency [1] | Potency [2] | Potency [3] | Potency [4]

CCCCCC1Nc2cc(C(F)(F)F)c(S(N)(=O)=O)cc2S(=O)(=O)N1 (centres undefined)
inactive: Potency [1] | Potency [2] | Potency [3] | Potency [4]

CN(C)CCc1c[nH]c2ccc(O)cc12
inactive: Potency [1] | Potency [2] | Potency [3] | Potency [4]

CN(C)C(=O)CNC(=O)Cc1ccccc1
inactive: Potency [1] | Potency [2] | Potency [3] | Potency [4]

CN(C)CCOc1ccccc1Cc1ccccc1
inactive: Potency [1] | Potency [2] | Potency [3] | Potency [4]

CC(C)(Cc1c[nH]c2ccccc12)NCC(O)COc1ccccc1C#N (centres undefined)
inactive: Potency [1] | Potency [2] | Potency [3] | Potency [4]

CN1[C@@H]2CC[C@H]1CC(OC(=O)c1c[nH]c3ccccc13)C2 (some centres undefined)
inactive: Potency [1] | Potency [2] | Potency [3] | Potency [4]

O=C1c2cccc(O)c2C(=O)c2c(O)cccc21
inactive: Potency [1] | Potency [2] | Potency [3] | Potency [4]

C[C@]12C=CC(=O)C=C1CC[C@H]1[C@@H]3C[C@@H](O)[C@](O)(C(=O)CO)[C@@]3(C)C[C@H](O)[C@@]12F
inactive: Potency [1] | Potency [2] | Potency [3] | Potency [4]

C=CCc1cc(OC)c(O)c(C(=O)NCCO)c1
inactive: Potency [1] | Potency [2] | Potency [3] | Potency [4]

CCCCCCCC/C=C\CCCCCCCCN
inactive: Potency [1] | Potency [2] | Potency [3] | Potency [4]

O=c1[nH]c2ccccc2c(=O)n1CCCl
inactive: Potency [1] | Potency [2] | Potency [3] | Potency [4]

Nc1ccc2c(c1)CN1C(=O)c3ccccc3C1=N2
inactive: Potency [1] | Potency [2] | Potency [3] | Potency [4]

CCCNC(C)(C)COC(=O)c1ccccc1
inactive: Potency [1] | Potency [2] | Potency [3] | Potency [4]

CC(C)=CCOc1ccc(/C=C/C(=O)c2ccc(OCC=C(C)C)cc2OCC(=O)O)cc1
inactive: Potency [1] | Potency [2] | Potency [3] | Potency [4]

c1ccc(CNCCNCc2ccccc2)cc1
inactive: Potency [1] | Potency [2] | Potency [3] | Potency [4]

Cc1c(N(C)C)c(=O)n(-c2ccccc2)n1C
inactive: Potency [1] | Potency [2] | Potency [3] | Potency [4]

CC(=O)Oc1ccc(C(c2ccc(OC(C)=O)cc2)c2ccccn2)cc1
inactive: Potency [1] | Potency [2] | Potency [3] | Potency [4]

NCCc1ccc(O)c(O)c1
inactive: Potency [1] | Potency [2] | Potency [3] | Potency [4]

NC(=O)C1(N2CCCCC2)CCN(CCCC(=O)c2ccc(F)cc2)CC1
inactive: Potency [1] | Potency [2] | Potency [3] | Potency [4]

NC(CSCC(=O)O)C(=O)O (centres undefined)
inactive: Potency [1] | Potency [2] | Potency [3] | Potency [4]

Cc1c(Cl)cccc1Nc1ccccc1C(=O)O
inactive: Potency [1] | Potency [2] | Potency [3] | Potency [4]

CC(C)OC(=O)c1cc2c(OCC(O)CNC(C)(C)C)cccc2[nH]1 (centres undefined)
inactive: Potency [1] | Potency [2] | Potency [3] | Potency [4]

C/C(=N/NC(=O)c1ccncc1)C(=O)O
inactive: Potency [1] | Potency [2] | Potency [3] | Potency [4]

OCC(CO)N[C@H]1C[C@](O)(CO)[C@@H](O)[C@H](O)[C@H]1O
inactive: Potency [1] | Potency [2] | Potency [3] | Potency [4]

CCOC(=O)[C@H](CCc1ccccc1)N[C@H]1CS[C@H](c2cccs2)CN(CC(=O)O)C1=O
inactive: Potency [1] | Potency [2] | Potency [3] | Potency [4]

CC(NC(CCc1ccccc1)C(=O)O)C(=O)N1C(=O)N(C)CC1C(=O)O (centres undefined)
inactive: Potency [1] | Potency [2] | Potency [3] | Potency [4]

OC[C@]1(O)OC[C@@H](O)[C@H](O)[C@@H]1O
inactive: Potency [1] | Potency [2] | Potency [3] | Potency [4]

CC(=O)Oc1ccc2c(c1)CC[C@@H]1[C@@H]2CC[C@]2(C)[C@@H](O)CC[C@@H]12
inactive: Potency [1] | Potency [2] | Potency [3] | Potency [4]

CC(C)(C)CC(C)(C)c1ccc(O)c(Cc2ccc(Cl)cc2Cl)c1
inactive: Potency [1] | Potency [2] | Potency [3] | Potency [4]

O=C(OCc1ccccc1)c1ccc(O)cc1
inactive: Potency [1] | Potency [2] | Potency [3] | Potency [4]

O=C(Cn1ccnc1[N+](=O)[O-])NCCO
inactive: Potency [1] | Potency [2] | Potency [3] | Potency [4]

CCOC(=O)C(C)(C)Oc1ccc(Cl)cc1
inactive: Potency [1] | Potency [2] | Potency [3] | Potency [4]

C[C@H]1NCc2cc(-c3ccc4c(=O)c(C(=O)O)cn(C5CC5)c4c3OC(F)F)ccc21
inactive: Potency [1] | Potency [2] | Potency [3] | Potency [4]

C[C@@H]1CC[C@@]2(OC1)O[C@H]1C[C@H]3[C@@H]4CC[C@H]5C[C@@H](O)CC[C@]5(C)[C@H]4CC(=O)[C@]3(C)[C@H]1[C@@H]2C
inactive: activity change, negative = inhibition [1] -9.4% [at 5.82 µM] | activity change, negative = reduced viability [2] -7.37% [at 5.82 µM] | activity change, negative = lower viability [3] -0.186% [at 5.82 µM] | activity change, negative = inhibition [4] 19.7% [at 5.82 µM]

Source: PubChem BioAssay (NCATS)
